EWS-Fli inh: blocks EWS/Fli oncoprotein-driven transcription | A673 NR0B1-luciferase reporter, viability-normalised | inhibition, % at 12.6 µM | hit rate 0.67% among 350,000;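 active means mean inhibition of at least 50% after viability correction, with every replicate also passing that limit; inconclusive means mean reaches 50% but only one of two replicates passes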;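 further: firefly luciferase signal divided by Alamar Blue viability fluorescence both relative to DMSO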
Wnt bcat act: Wnt/beta-catenin pathway activation. Wnt/beta-catenin reporter cell assay, activator, plate reader. activation, % at 9.35 µM. hit rate 1.2% among 300,000; in the data active means activation above about 30%, passing the limit was not always enough; inconclusive means no clear call, values can overlap the other calls;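 further: 0% = neutral control wells and 100% = positive control wells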
PAX8 inh HTS: lowers PAX8-driven luciferase in RMG-I cells | hit rate 1.2% among 360,000 | RMG-I TPO-luciferase reporter, SteadyGlo, 24 h | inhibition, % at 12.6 µM;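 active means mean replicate inhibition at least 60% with every replicate also reaching 60%; inconclusive means only one of the two criteria is met; inactive means mean below 60% and not all replicates reaching 60%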;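 further: luciferase light reporting Pax8 driven TPO promoter activity; plate controls were median of neutral control wells for no effect and mitoxantrone controls for full effect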
MITF TRPM1 inh: MITF TRPM1 promoter inhibition in SK-MEL-5 cells | SK-MEL-5 TRPM1 promoter luciferase, 24 h | inhibition, % at 12.5 µM | hit rate 0.83% among 330,000 | AID 488899;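 active means mean inhibition across replicates of 60% or more, whatever share of single replicates reaches that level; inconclusive means some that reach 60%, reason not given; inactive means mean inhibition across replicates below 60%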
esBAF inh: SWI/SNF esBAF complex inhibition; mouse ES cells, Bmi1-luciferase knock-in reporter, 24 h; 100% = twice the neutral-well signal; reporter increase, % at 12.5 µM; hit rate 2% among 350,000; AID 602393; in the data active means activation above about 40%; inconclusive means no clear call, values can overlap the other calls;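 further: 0% = median of the plate's neutral control wells and 100% = double that signal; a rise in the Bmi1 reporter signal indicates esBAF inhibition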
MITF TRPM1 HTS: activators of MITF-driven TRPM1 promoter activity in SK-MEL-5 cells | SK-MEL-5 TRPM1-promoter luciferase, 24 h; % of positive control, neutral wells = 0 | activation, % at 12.5 µM | hit rate 0.75% among 300,000;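 active means mean activation of at least 80% with every replicate also reaching 80%; inconclusive means mean reaches 80% but some replicate falls short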;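 further: 0% = neutral control wells and 100% = parthenolide positive control wells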
Numbers without * were called inactive; ? = inconclusive; / = not tested or not shown. Hits are enriched below; roughly 4% of the tested compounds scored in any of these assays.

SMILES | EWS-Fli inh | Wnt bcat act | PAX8 inh HTS | MITF TRPM1 inh | esBAF inh | MITF TRPM1 HTS
COc1ccc(C(=O)Nc2ccccc2NC(=O)c2ccc(OC)cc2)cc1 | -14 | 2 | -10 | -12 | 1 | 16
Cc1ccc(S(=O)(=O)Nc2ccc3c(c2)C(=O)N([C@H](C)CO)C[C@@H](C)[C@H](CN(C)Cc2ccc(Cl)c(Cl)c2)OCCCC[C@@H](C)O3)cc1 | -9 | / | ? | / | / | /
Cc1cc(C(=O)CN2C(=O)c3cccc(N)c3C2=O)c(C)n1Cc1cccs1 | / | 20 | / | -101 | 43* | 106*
Cn1cnc([N+](=O)[O-])c1S(=O)(=O)Oc1ccccc1 | 26 | -3 | 90* | 37 | -86 | -36
CCn1c(O)c(N=Nc2ccc3ccccc3n2)c2ccccc21 | -121 | -1 | -216 | -118 | / | 116*
CC1CCN(CC2C(=O)O[C@@H]3C[C@@]4(C)CCC[C@H](C)C4=C[C@H]23)CC(C)(C)C1 (stereo partly drawn) | 2 | -2 | ? | 74* | 4 | -75
[O-][n+]1ccccc1/C=C/c1ccccc1 | -8 | 0 | -8 | -9 | / | 8
Cc1ccc(-c2nnc(SCC(=O)N/N=C/c3ccccc3C(=O)O)n2-c2ccccc2)cc1 | 4 | 1 | -6 | / | / | /
COc1ccccc1NC(=O)Nc1nnc(C(C)c2ccccc2)s1 (stereo not drawn) | -3 | -1 | -13 | -9 | 53* | 11
C[C@@H]1CN([C@H](C)CO)C(=O)c2cccc(NC(=O)c3cnccn3)c2O[C@H]1CN(C)S(=O)(=O)c1ccc(F)cc1 | -1 | / | / | / | -4 | /
Cc1cccc(NC(=O)CC23CC4CC(C2)CC(n2nnc(C)n2)(C4)C3)c1 | -10 | -1 | 111* | 5 | / | -7
Cc1csc(NC(=O)c2cn3ccccc3n2)n1 | 73* | 0 | 78* | 54 | / | -56
Cc1ccc(C(=O)Nc2ccc(SC(F)F)cc2)s1 | -125 | 11 | -144 | -80 | / | 83*
O=C(NC(=S)Nc1ccccc1Br)c1ccc2c(c1)OCO2 | -84 | 2 | -104 | -103 | / | 110*
Cc1cc(NC(=O)c2ccccc2)ncc1NC(=O)c1ccco1 | / | 38* | -112 | -30 | / | 32
CC(C)(C)c1nn(-c2ccccc2)c2[nH]c(=O)c(CNCc3ccco3)cc12 | / | / | / | 67* | -8 | -65
CCOC(=O)c1c(C)nc(-c2ccccc2)nc1N | / | / | / | -21 | 50* | /
COc1cccc(NC(=O)c2cccc(Cl)c2)c1 | -159 | 41* | -149 | -92 | 71* | 104*
CCCC#Cc1cnc2c(c1)C(=O)N([C@@H](C)CO)C[C@@H](C)[C@@H](CN(C)Cc1ccccc1)O2 | 3 | / | / | / | / | /
CSc1ccc(/C=C/C(=O)c2ccc(NC(=O)C(C)C)cc2)cc1 | / | / | / | -4 | / | 4
O=C(Nc1ccc(C(F)(F)F)cc1)N[C@H]1CC[C@@H](CCn2cc(C3(O)CCCC3)nn2)O[C@@H]1CO | -2 | / | -3 | / | 7 | /
CCC(=O)N(C1=C(NC)C(=O)c2ccccc2C1=O)C(C)C | -6 | -2 | 74* | 35 | / | -37
CN(C(=O)COC(=O)c1cc(-c2ccc(Cl)s2)nc2ccccc12)C1CCS(=O)(=O)C1 (stereo not drawn) | -17 | -1 | 26 | -2 | / | 0
CCCC(=O)Nc1ccc2c(c1)OC[C@@H](C)N(CCC)C[C@@H](C)[C@@H](OC)CN(C)C2=O | -9 | / | -6 | / | 2 | /
O=C(C[C@@H]1CC[C@H]2[C@@H](COC[C@@H](O)CN2Cc2cccc(F)c2)O1)NCC1CCCCC1 | 0 | / | 107* | / | -1 | /
SMILES | EWS-Fli inh | Wnt bcat act | PAX8 inh HTS | MITF TRPM1 inh | esBAF inh | MITF TRPM1 HTS
CCOC(=O)c1sc(NC(=O)Cn2nnc3sc4c(c3c2=O)CCC(C(C)(C)C)C4)nc1C (stereo not drawn) | 3 | -1 | 73* | 1 | / | 0
Cc1ccc(C)c(/C=N/n2cc(-c3ccccc3)[nH]c2=S)c1 | 32 | 0 | 21 | -5 | / | 3
COc1cccc(C#Cc2cnc3c(c2)C(=O)N([C@@H](C)CO)C[C@@H](C)[C@H](CN(C)C(C)=O)O3)c1 | 3 | / | / | / | 3 | /
COc1ccc(C(=O)Cn2c(=N)n(C)c3ccccc32)cc1 | -101 | 1 | -121 | -7 | 87* | /
O=C(C[C@H]1C=C[C@H](NC(=O)C2CCOCC2)[C@@H](CO)O1)NCc1ccccc1Cl | -2 | / | / | / | / | /
CC1=C(C(=O)Nc2cccc(F)c2)C(c2ccsc2)C2=C(CC(C)(C)CC2=O)N1 (stereo not drawn) | 54* | -7 | -10 | 19 | / | -19
C=CCNC(=O)c1ccc(-c2ccc([N+](=O)[O-])cc2)o1 | -44 | 6 | -6 | -11 | 0 | 16
CN(C)CC(=O)N1[C@H](C(=O)NC2CCCC2)[C@@H](CO)[C@@H]2Cn3c(ccc(-c4ccc(F)cc4)c3=O)[C@@H]21 | -5 | / | 0 | / | -2 | /
C[C@@H]1Cc2c(O)c(O)cc(O)c2C(=O)O1 | / | / | / | -3 | 0 | 1
COc1ccccc1C(=O)Nc1sc2c(c1C(N)=O)CCCC2 | -85 | 1 | -20 | -27 | 29 | 29
Cc1cccc(NC(=O)c2cc3ccccc3o2)c1 | / | 42* | / | -26 | 63* | 28
CO[C@H]1CN(C)C(=O)c2cc(NC(=O)Nc3ccc(C(F)(F)F)cc3)ccc2OC[C@H](C)NC[C@@H]1C | 14 | / | / | / | 1 | /
Cc1noc(C)c1NC(=O)Nc1ccc2c(c1)CC(=O)N([C@H](C)CO)C[C@H](C)[C@@H](CN(C)S(=O)(=O)c1ccc(F)cc1)O2 | -19 | / | -1 | / | -1 | /
CCC(C)c1ccc(Nc2ncccc2C#N)cc1 (stereo not drawn) | / | / | / | -43 | 81* | 49
CN(C)CCC(=O)N1C/C(=C/c2ccccc2)C(=O)/C(=C\c2ccccc2)C1 | 80* | -25 | / | 101* | / | -100
COc1ccc2c3c(n(C)c2c1)[C@@H](CO)N(C(=O)c1ccc(F)cc1)CC31CCN(C(C)=O)CC1 | -6 | / | / | / | / | /
O=C(C[n+]1cc(-c2ccc(Cl)cc2)n2c1CCC2)N1c2ccccc2Sc2ccccc21 | / | / | 70* | 12 | / | -10
C[C@H](CO)N1C[C@H](C)[C@@H](CN(C)CC2CCCCC2)Oc2ncc(C#C[C@@H](C)O)cc2C1=O | -3 | / | / | / | 1 | /
CCC(=O)NCCc1nc2cc(NC(=O)c3ccc(F)cc3)ccc2n1C | -74 | 29 | -56 | -86 | 39 | 93*
COCC(=O)Nc1ccc2c(c1)C(=O)N(C)[C@H]1CC[C@H](CC(=O)NC3CCCC3)O[C@@H]1CO2 | 6 | / | -4 | / | -1 | /
Cc1cc2n(n1)SC(Nc1cccc3ccccc13)N2 (stereo not drawn) | / | 47* | -81 | -4 | 50* | 1
C[C@@H](NCCCn1cnc2c(OCc3ccccc3)ncnc21)c1cccc2ccccc12 | -16 | 1 | 19 | 69* | 0 | -68
Cc1ccc(CN2C(=O)CSC2c2cccnc2)cc1 (stereo not drawn) | 7 | -3 | 21 | 8 | 2 | -3

Screening data as filed in PubChem BioAssay.
